Measurements as given in PubChem BioAssay (NCATS).
Unmarked numbers belong to inactive results. Inconclusive results are not listed. Calls of active or inactive are those of the source. Unless noted, the call rests on the fitted dose curve; in most records, active means well fitted curve in the direction sought with a large enough effect; inconclusive means small, poorly fitted or top-dose-only effect, or another doubt; inactive means no such curve, though single readings can be large; an effect the other way counts as inactive or inconclusive.

Assays:
[1] = molecular target: Lysosomal acid glucosylceramidase (Homo sapiens) (UniProt P04062); test: Glucocerebrosidase-p2 (AID 348; in the data active means potency below about 10 µM; further: potency means the concentration at half of the fitted maximal effect); details: purified GBA, blue fluorogenic substrate, 40 min
Chain of Lysosomal acid glucosylceramidase (Homo sapiens) (P04062 whole entry, looked up): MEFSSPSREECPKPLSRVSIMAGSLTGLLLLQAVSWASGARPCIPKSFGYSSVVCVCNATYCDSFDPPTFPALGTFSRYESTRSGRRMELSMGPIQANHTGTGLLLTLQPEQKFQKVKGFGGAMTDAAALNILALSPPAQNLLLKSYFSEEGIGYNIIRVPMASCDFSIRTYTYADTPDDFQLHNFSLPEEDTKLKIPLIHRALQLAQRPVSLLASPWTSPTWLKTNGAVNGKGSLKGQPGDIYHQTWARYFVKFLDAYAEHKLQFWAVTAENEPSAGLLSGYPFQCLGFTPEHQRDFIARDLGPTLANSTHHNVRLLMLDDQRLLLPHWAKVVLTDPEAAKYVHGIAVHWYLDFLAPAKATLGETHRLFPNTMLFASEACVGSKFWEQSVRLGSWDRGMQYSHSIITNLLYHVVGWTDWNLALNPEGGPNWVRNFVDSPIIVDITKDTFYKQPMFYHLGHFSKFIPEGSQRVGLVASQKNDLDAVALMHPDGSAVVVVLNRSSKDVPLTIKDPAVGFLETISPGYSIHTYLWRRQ
In short: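 Normal human glucocerebrosidase (0.2 nM) with blue fluorogenic substrate (80 uM final) in citrate/phosphate pH 5.9 with 10mM sodium taurocholate, 0.01% tween-20; 40 min RT, NaOH/glycine stop; fluorescence Ex 365/Em 440; AC50 from a titration from 0.6 nM upwards.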

[2] = AP1 Signaling Pathway (AID 357; active means well fitted curve in either direction with a large enough effect, not every such curve was filed as active; further: on the % scale 0 is the no-effect control and ±100 the full control effect); details: ME-180 AP-1-bla reporter, EGF-induced, beta-lactamase ratio, 5 h; at 7.69 µM (top of the series) unless noted
In short: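 ME-180 cells with beta-lactamase reporter under AP-1 response element, stimulated with EC50 EGF; compounds tested in titration series, 5 h at 37 °C. CCF4 substrate added 2.5 h at room temperature; 460/530 nm emission ratio gave %activity and AC50.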

[3] = molecular target: Cytochrome P450 1A2 (Homo sapiens) (UniProt P05177); test: p450-cyp1a2 (AID 410; calls by dose curve; further: potency means the concentration at half of the fitted maximal effect); details: recombinant CYP1A2, luciferin-ME demethylation, luminescence; series mostly up to 57 µM
Chain of Cytochrome P450 1A2 (Homo sapiens) (P05177 whole entry, looked up): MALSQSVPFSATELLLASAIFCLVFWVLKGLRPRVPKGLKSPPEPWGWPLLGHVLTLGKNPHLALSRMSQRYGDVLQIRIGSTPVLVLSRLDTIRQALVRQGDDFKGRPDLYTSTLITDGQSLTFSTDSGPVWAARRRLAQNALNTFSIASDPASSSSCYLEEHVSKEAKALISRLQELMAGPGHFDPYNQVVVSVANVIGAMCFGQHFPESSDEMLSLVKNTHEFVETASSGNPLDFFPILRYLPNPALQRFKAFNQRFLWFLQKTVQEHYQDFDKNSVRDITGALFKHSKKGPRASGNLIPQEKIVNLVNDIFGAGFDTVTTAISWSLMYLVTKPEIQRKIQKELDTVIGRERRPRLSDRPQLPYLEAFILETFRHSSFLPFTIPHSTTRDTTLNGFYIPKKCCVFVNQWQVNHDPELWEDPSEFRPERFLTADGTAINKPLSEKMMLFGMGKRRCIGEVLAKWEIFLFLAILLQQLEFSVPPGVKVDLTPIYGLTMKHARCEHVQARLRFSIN
In short: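 O-Demethylation of luciferin 6' methyl ether by human CYP1A2 is monitored as luciferase luminescence. Substrate sits at Km (100uM); enzyme is 20nM. Values are scaled to 57 uM furafylline as maximal inhibition.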

[4] = NFAT Signaling Pathway (AID 444; active means well fitted curve in either direction with a large enough effect, not every such curve was filed as active;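 further: carbachol stimulus at about its EC50 of 1 µM final; on the % scale 0 is the no-effect control and ±100 the full control effect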); details: Jurkat NFAT-bla M1, carbachol, beta-lactamase ratio, 5 h; at 7.69 µM (top of the series) unless noted
In short: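 Jurkat cells with NFAT-driven β-lactamase reporter and co-expressed M1 receptor, stimulated with carbachol (final 1 uM, ~EC50), compound titration, 5 h at 37 °C. CCF4 loaded 1 h at RT; 460/530 nm ratio gave %activity and AC50.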

[5] = Stat Signaling Pathway (AID 446; active means well fitted curve in either direction with a large enough effect, not every such curve was filed as active;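 further: ME-180 cervical cancer cells given 40 pM IL-6 alongside compound; SIE-controlled beta-lactamase reporter measured as 460/530 nm FRET emission ratio; on the % scale 0 is the no-effect control and ±100 the full control effect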); details: ME-180 SIE beta-lactamase reporter, IL-6 stimulated, 5 h; at 7.69 µM (top of the series) unless noted
In short: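 FRET read-out (405 nm excitation, 460/530 nm emission) of a beta-lactamase reporter under a STAT-inducible element in ME-180 cervical carcinoma cells. Cells with compound receive 40 pM IL-6 for 5 h. Values are normalised to AC90 stimulation and AC90 JAK-inhibitor controls.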

[6] = molecular target: Glucocorticoid receptor (Homo sapiens) (UniProt P04150); test: GR-GFP Redistribution (AID 450;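 active means compounds whose dose series gives a full or clear partial fitted curve of increased nuclear translocation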; further: potency means the concentration at half of the fitted maximal effect); details: U2OS GR-GFP nuclear translocation, laser cytometry, 2 h
Chain of Glucocorticoid receptor (Homo sapiens) (P04150 whole entry, looked up, the tested form may be a part): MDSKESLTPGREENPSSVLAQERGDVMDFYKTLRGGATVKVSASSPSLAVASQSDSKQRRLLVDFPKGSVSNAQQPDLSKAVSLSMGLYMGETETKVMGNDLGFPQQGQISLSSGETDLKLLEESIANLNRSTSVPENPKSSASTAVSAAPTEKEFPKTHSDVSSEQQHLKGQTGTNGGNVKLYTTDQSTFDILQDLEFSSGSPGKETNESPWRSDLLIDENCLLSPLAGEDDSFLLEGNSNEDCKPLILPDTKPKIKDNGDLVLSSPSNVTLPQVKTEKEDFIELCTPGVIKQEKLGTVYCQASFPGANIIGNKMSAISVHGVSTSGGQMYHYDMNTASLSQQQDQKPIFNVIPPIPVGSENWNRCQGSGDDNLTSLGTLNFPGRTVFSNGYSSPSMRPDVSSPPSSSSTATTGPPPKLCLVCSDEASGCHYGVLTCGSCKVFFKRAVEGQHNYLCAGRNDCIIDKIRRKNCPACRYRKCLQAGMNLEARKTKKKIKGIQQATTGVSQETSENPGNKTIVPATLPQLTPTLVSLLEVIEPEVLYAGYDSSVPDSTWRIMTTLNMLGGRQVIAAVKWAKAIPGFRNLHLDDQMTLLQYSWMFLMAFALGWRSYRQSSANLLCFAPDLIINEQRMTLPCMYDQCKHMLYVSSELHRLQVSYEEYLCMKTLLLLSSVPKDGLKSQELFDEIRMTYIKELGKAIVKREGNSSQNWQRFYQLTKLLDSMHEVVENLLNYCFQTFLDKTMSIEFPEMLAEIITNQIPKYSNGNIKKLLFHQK

[7] = molecular target: Glucocorticoid receptor (Homo sapiens) (UniProt P04150); test: GR-EFC Redistribution (AID 451; calls by dose curve; further: potency means the concentration at half of the fitted maximal effect); details: CHO-K1 GR-EFC translocation, beta-gal luminescence, 2 h
In short: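 CHO-K1 cells expressing nuclear EA and GR-ED fragments of b-gal; compounds titrated up to 46 uM final, 2 h at 37 C. GR nuclear translocation read as complemented b-gal luminescence after 1 h RT detection.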

[8] = molecular target: Mitogen-activated protein kinase 10 (Mus musculus) (UniProt Q61831); test: JNK3 AlphaScreen Assay (AID 530; active means well fitted curve in either direction with a large enough effect, not every such curve was filed as active;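 further: kinase came from lysate of stimulated human HepG2 cells; signal reports phosphorylation of biotinylated GST-cJun 1-79 at Ser73 with 10 µM ATP; on the % scale 0 is the no-effect control and ±100 the full control effect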); details: JNK3 lysate, c-Jun phosphorylation; series mostly up to 57.1 µM
In short: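 Activity was read by AlphaScreen after JNK3-containing HepG2 lysate (cytokine pre-activated) phosphorylated biotinylated GST-cJun with 10 uM ATP at room temperature. Phospho-Ser73 cJun antibody with Protein-A acceptor beads provided detection.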

[9] = molecular target: Cytochrome P450 3A4 (Homo sapiens) (UniProt P08684); test: qHTS Assay for Inhibitors and Substrates of Cytochrome P450 3A4 (AID 884); details: recombinant CYP3A4, Luciferin-PPXE luminescence; series mostly up to 57.1 µM; further: potency means the concentration at half of the fitted maximal effect; nearly all actives have a fitted effect of over 50% in size
Chain of Cytochrome P450 3A4 (Homo sapiens) (P08684 whole entry, looked up): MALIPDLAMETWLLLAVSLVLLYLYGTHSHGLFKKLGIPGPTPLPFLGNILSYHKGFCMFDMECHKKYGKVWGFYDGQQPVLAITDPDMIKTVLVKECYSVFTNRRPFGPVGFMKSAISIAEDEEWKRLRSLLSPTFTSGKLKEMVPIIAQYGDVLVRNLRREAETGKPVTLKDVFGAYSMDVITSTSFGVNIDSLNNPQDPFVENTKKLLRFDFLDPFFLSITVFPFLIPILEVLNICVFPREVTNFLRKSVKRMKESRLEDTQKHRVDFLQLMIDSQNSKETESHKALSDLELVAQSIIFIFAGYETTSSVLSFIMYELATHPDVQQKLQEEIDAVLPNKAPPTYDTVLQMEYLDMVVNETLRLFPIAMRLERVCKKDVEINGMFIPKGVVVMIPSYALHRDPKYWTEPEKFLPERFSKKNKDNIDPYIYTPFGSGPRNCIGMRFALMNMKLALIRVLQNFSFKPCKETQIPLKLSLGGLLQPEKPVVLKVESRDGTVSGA
In short: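 Luminescent readout of luciferin produced by CYP3A4 (20 nM) dealkylation of Luciferin-PPXE, 25 uM (its KM). NADPH-driven reaction ran 60 min at RT after 10 min compound preincubation; data scaled to 57 uM ketoconazole as 100% inhibition.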

[10] = molecular target: Cytochrome P450 3A4 (Homo sapiens) (UniProt P08684); test: qHTS Assay for Activators of Cytochrome P450 3A4 (AID 885); details: recombinant CYP3A4, Luciferin-PPXE luminescence, 60 min; series mostly up to 57.1 µM; further: nearly all actives have a fitted effect of over 65% in size
In short: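 Luminescent readout of luciferin formed from 25 uM Luciferin-PPXE (KM level) by 20 nM CYP3A4 in 200 mM KPO4, with 60 min NADPH-driven reaction at room temperature after 10 min compound exposure. Ketoconazole (57 uM) defined 100% inhibition.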

[11] = molecular target: Cytochrome P450 2C19 (Homo sapiens) (UniProt P33261); test: qHTS Assay for Inhibitors and Substrates of Cytochrome P450 2C19 (AID 899); details: recombinant CYP2C19, luciferin-H EGE luminescence; series mostly up to 57.1 µM; further: potency means the concentration at half of the fitted maximal effect; nearly all actives have a fitted effect of over 60% in size
Chain of Cytochrome P450 2C19 (Homo sapiens) (P33261 whole entry, looked up): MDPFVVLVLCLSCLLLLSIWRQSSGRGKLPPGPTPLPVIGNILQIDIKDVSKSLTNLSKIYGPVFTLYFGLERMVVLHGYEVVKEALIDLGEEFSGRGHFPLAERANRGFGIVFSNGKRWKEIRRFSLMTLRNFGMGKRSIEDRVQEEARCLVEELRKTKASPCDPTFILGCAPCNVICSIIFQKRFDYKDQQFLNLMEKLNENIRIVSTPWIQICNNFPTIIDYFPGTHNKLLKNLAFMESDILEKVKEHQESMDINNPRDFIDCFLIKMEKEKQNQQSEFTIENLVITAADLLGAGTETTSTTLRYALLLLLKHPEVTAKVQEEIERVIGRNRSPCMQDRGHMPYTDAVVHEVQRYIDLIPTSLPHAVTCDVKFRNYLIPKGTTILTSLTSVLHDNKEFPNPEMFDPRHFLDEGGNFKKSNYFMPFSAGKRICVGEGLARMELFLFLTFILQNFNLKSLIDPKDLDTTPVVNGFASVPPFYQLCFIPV
In short: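 5 nM human CYP2C19 with 10uM Luciferin-H EGE (at KM) in 50mM KPO4, compound preincubated 10 min at 37C, then NADPH regeneration for 60 min at 37C. Luciferin read by luminescence after detection reagent; normalized to 57uM ketoconazole as full inhibition.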

[12] = molecular target: Dual specificity protein kinase CLK4 (Homo sapiens) (UniProt Q9HAZ1); test: qHTS Assay for Inhibitors of CDC-like Kinase 4 (Kinase-Glo Assay) (AID 1770); details: recombinant Clk4, Kinase-Glo ATP depletion luminescence; series mostly up to 66.7 µM; further: nearly all actives have a fitted effect of over 65% in size; further: potency means the concentration at half of the fitted maximal effect
Chain of Dual specificity protein kinase CLK4 (Homo sapiens) (Q9HAZ1 whole entry, looked up): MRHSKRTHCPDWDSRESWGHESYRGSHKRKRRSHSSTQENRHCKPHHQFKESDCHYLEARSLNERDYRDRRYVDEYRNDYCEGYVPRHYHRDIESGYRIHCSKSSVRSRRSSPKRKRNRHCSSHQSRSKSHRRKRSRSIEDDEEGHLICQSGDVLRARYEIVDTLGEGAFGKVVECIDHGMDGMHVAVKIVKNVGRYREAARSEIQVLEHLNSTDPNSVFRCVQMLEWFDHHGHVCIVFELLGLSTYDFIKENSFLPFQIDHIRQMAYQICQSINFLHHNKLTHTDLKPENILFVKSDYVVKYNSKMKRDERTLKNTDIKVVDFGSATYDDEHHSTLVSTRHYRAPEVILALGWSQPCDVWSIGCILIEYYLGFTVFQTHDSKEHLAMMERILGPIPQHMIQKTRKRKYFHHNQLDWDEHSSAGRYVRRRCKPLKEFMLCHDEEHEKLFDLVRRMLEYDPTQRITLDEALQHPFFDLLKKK
In short: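 Inhibition was judged from remaining ATP, measured by Ultra-Glo luciferase bioluminescence after Clk4 (25 nM) had acted on RS peptide at 1 uM ATP for 4.5 hours, room temperature.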

[13] = molecular target: Dual specificity protein kinase CLK4 (Homo sapiens) (UniProt Q9HAZ1); test: qHTS Assay for Inhibitors of CDC-like Kinase 4 (ADP-Glo Assay) (AID 1771); details: recombinant CLK4, ADP-Glo luminescence; series mostly up to 80 µM; further: nearly all actives have a fitted effect of over 70% in size; further: potency means the concentration at half of the fitted maximal effect
In short: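 Compounds are pin-transferred onto substrate mix (100 uM RS peptide, 1 uM ATP), then 25 nM Clk4 is added. After 1 hr at room temperature, ADP-Glo reagent runs 45 min, detection reagent 30 min, then luminescence is read.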

[14] = molecular target: Dual specificity protein kinase CLK4 (Homo sapiens) (UniProt Q9HAZ1); test: qHTS Assay for Inhibitors of CDC-like Kinase 4 (ADP-FP Assay) (AID 1795); details: Transcreener ADP fluorescence polarization; series mostly up to 50 µM; further: nearly all actives have a fitted effect of over 60% in size; further: potency means the concentration at half of the fitted maximal effect
In short: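 Inhibition of ADP formation by 6.25 nM Clk4 is measured using 1 uM ATP and 100 uM RS repeat peptide over one hour. Produced ADP displaces a fluorescent tracer from antibody, lowering polarization.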

[15] = molecular target: Ubiquitin carboxyl-terminal hydrolase 1 (Homo sapiens) (UniProt O94782); test: Inhibitors of USP1/UAF1: Pilot qHTS (AID 504865); details: purified USP1/UAF1, Ub-rhodamine cleavage fluorescence; series mostly up to 54.9 µM; further: nearly all actives have a fitted effect of over 35% in size; further: potency means the concentration at half of the fitted maximal effect
Chain of Ubiquitin carboxyl-terminal hydrolase 1 (Homo sapiens) (O94782 whole entry, looked up): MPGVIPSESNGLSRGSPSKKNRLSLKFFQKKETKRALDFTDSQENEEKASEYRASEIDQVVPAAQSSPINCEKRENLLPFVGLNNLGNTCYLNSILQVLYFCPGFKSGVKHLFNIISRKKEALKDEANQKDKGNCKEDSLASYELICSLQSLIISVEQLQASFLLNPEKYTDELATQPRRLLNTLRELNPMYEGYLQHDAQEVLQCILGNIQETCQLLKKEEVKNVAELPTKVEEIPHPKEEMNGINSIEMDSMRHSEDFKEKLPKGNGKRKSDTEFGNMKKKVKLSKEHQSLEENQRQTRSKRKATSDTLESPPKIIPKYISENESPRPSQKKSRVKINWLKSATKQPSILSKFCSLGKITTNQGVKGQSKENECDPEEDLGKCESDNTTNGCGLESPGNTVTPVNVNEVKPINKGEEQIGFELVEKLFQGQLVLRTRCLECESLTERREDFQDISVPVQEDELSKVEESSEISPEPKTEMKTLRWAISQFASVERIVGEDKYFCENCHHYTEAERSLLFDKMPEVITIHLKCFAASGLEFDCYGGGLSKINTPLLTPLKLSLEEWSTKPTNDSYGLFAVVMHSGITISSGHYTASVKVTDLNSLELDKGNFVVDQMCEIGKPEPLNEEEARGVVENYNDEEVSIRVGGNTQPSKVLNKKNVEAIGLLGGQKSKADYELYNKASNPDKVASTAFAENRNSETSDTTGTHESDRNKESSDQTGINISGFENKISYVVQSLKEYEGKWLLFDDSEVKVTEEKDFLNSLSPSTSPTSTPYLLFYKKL
In short: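 Kinetic fluorescence assay: 1nM USP1/UAF1, 15 min compound preincubation, then 150nM Ub-Rho; 480/540 nm.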

[16] = Primary qHTS for small molecule stabilizers of the endoplasmic reticulum resident proteome: Secreted ER Calcium Modulated Protein (SERCaMP) assay (AID 1508630); details: SH-SY5Y GLuc-SERCaMP (Gaussia luciferase released on ER calcium loss) secretion, thapsigargin, luminescence; series mostly up to 38.4 µM; further: on the % scale 0 is the no-effect control and ±100 the full control effect
In short: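 The SH-SY5Y reporter protocol was run at 3 concentrations up to 38.3 uM (primary) or 11 concentrations (follow-up): 16 h compound, 100 nM thapsigargin for 4 h, then extracellular luciferase luminescence.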

[17] = molecular target: 3',5'-cyclic-AMP phosphodiesterase 4B (Homo sapiens) (UniProt Q07343); test: qHTS Assay for Inhibitors of PDE-IV (AID 607; active means well fitted activation curve with a large enough effect in the main read-out, with a control signal flat, not every such curve was filed as active; further: % of control where 0% means no effect); details: HEK293 ACTOne CNG channel cells, membrane potential fluorescence; series mostly up to 22.9 µM
Chain of 3',5'-cyclic-AMP phosphodiesterase 4B (Homo sapiens) (Q07343 whole entry, looked up): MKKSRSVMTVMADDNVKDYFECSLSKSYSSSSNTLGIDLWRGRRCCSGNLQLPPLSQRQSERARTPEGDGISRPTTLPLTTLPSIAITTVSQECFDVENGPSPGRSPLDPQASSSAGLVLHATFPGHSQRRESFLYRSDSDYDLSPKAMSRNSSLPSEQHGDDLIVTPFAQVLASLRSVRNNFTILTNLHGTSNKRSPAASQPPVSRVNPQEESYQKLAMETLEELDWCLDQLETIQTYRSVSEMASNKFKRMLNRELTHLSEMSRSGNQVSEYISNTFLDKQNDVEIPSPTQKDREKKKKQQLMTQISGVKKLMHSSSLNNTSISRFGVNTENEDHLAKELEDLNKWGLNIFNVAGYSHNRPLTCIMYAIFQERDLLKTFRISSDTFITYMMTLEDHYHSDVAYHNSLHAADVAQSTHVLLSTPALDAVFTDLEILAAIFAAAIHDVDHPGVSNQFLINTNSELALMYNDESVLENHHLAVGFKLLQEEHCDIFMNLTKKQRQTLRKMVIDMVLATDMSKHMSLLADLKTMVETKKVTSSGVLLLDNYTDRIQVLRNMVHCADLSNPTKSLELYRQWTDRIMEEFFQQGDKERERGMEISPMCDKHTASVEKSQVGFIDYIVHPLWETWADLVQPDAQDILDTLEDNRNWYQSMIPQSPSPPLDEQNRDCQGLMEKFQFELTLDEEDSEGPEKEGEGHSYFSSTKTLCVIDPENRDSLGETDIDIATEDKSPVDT
In short: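 Cell-based read-out of cAMP via a modified cyclic nucleotide-gated channel and membrane potential dye (535/590 nm) in HEK293 cells expressing PDE4 endogenously. Compounds tested up to 22.9 uM final; 100 uM RO 20-1724 reference.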

[18] = qHTS Assay for Identification of Small Molecule Agonists for Hypoxia Response Element Signaling Pathway (AID 914; active means well fitted activation curve with a large enough effect in the signal ratio, with a control signal flat, not every such curve was filed as active; the % refers to the signal ratio; further: % of control where 0% means no effect); details: ME-180 (cervical carcinoma) HRE-bla reporter, beta-lactamase ratio, CoCl2, 17 h; activation: stronger effect = higher value
In short: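 qHTS titration; ME-180 HRE-bla cells; EC50 CoCl2 co-treatment, 17 h at 37 degrees Celsius; CCF4 dye, ex 405nm, em 460nm and 530nm; %Activity from ratio; AC50.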

c1ccc(CNc2ncncc2-c2ccc3c(c2)OCO3)cc1
Potency [1]: > 11.4 µM
activity change, negative = inhibition [2]: -23.4%
Potency [3]: 0.126 µM (active)
activity change, negative = inhibition [4]: 7.28%
activity, negative = inhibition [5]: -0.121%
Potency [6]: > 46 µM
Potency [7]: > 46 µM
Potency [8]: inactive
Potency [9]: 501 nM (active)
Potency [10]: inactive
Potency [11]: 501 nM (active)
Potency [12]: 6.31 µM (active)
Potency [13]: 7.08 µM (active)
Potency [14]: 2.51 µM (active)
Potency [15]: inactive
outcome [16]: inactive

CN(C)C(=O)c1ccc(-c2nccc(NCc3ccccc3)n2)cc1
Potency [1]: > 11.4 µM
activity change, negative = inhibition [2]: -2.34%
Potency [3]: 15.8 µM (active)
activity change, negative = inhibition [4]: 15.6%
activity, negative = inhibition [5]: -5.63%
Potency [6]: > 46 µM
Potency [7]: > 46 µM
Potency [8]: inactive
Potency [17]: inactive
Potency [10]: inactive
Potency [12]: inactive
Potency [13]: inactive
Potency [14]: inactive
Potency [15]: inactive
outcome [16]: inactive

COCCn1c(=O)c(-c2cccs2)nc2cnc(OC)nc21
Potency [1]: > 11.4 µM
activity change, negative = inhibition [2]: 6.04%
Potency [3]: 2.51 µM (active)
activity change, negative = inhibition [4]: 15.6%
activity, negative = inhibition [5]: 6.32%
Potency [6]: > 9.22 µM
Potency [7]: > 46 µM
Potency [8]: inactive
Potency [10]: inactive
Potency [12]: inactive
Potency [13]: inactive
Potency [14]: inactive
Potency [15]: inactive
outcome [16]: inactive

O=c1c(CCc2ccccc2)nc2cnc(N3CCOCC3)nc2n1CCc1ccccc1
Potency [1]: > 11.4 µM
activity change, negative = inhibition [2]: 0.172%
Potency [3]: 25.1 µM (active)
activity change, negative = inhibition [4]: 6.88%
activity, negative = inhibition [5]: -4.94%
Potency [6]: > 9.22 µM
Potency [7]: > 46 µM
Potency [8]: inactive
activation [18]: -4.33%
Potency [12]: inactive
Potency [13]: inactive
Potency [14]: inactive
Potency [15]: inactive
outcome [16]: inactive

c1cc(NC2CC2)nc(-c2ccoc2)n1
Potency [1]: > 11.4 µM
activity change, negative = inhibition [2]: -10.4%
Potency [3]: 0.251 µM (active)
activity change, negative = inhibition [4]: -10.6%
activity, negative = inhibition [5]: 14.4%
Potency [6]: > 46 µM
Potency [7]: > 46 µM
Potency [8]: inactive
Potency [17]: inactive
Potency [10]: inactive
Potency [12]: inactive
Potency [13]: inactive
Potency [14]: inactive
Potency [15]: inactive
outcome [16]: inactive

Cc1ccccc1-c1ccc2ncnc(NCc3cccs3)c2c1
Potency [1]: > 11.4 µM
activity change, negative = inhibition [2]: -9.99%
Potency [3]: 2.51 µM (active)
activity change, negative = inhibition [4]: -15.8%
activity, negative = inhibition [5]: -13.1%
Potency [6]: > 46 µM
Potency [7]: > 46 µM
Potency [8]: inactive
Potency [9]: 3980 nM (active)
Potency [10]: inactive
activation [18]: 2.83%
Potency [12]: 3.98 µM (active)
Potency [13]: 3.55 µM (active)
Potency [14]: 3.55 µM (active)
Potency [15]: 14.1 µM (active)
outcome [16]: inactive
